From publication PMC12136788
Substitutions are numbered along the chain they refer to. Over roughly 24,000 sequences, “enrichment r” has its median near 0.99; the highest 2% begin near 3.7. Many of the other results were omitted from the sample, so the highest values are more common in it than they were.

T1: UNK ZnF1-3 (human, UniProt Q9C0B0 31-174)
T1 sequence: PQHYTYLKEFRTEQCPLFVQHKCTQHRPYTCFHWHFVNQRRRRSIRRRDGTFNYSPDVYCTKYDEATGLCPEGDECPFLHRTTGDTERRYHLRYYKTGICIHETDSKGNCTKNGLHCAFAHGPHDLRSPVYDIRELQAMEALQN

B1: chr1:89346535:89346536:+_ENSMUSG00000048000_ENSMUST00000174671|mus_mus|motif|central (ssRNA)
RNA: GGGAGUUCUACAGUCCGACGAUCAAGAUGCCUCUUAAACGAGACAAAUUUUCACAUAAGGGCCCAAAACAAACUGGUCCGGGUCCUUGAAGUAAAAAUAUUUAUGGGAGGAGGGGAGAUCAGUUUUUAUAUGAAAGGAAAAUUCAACAGAGGAUUGAGCAUCA
B2: chr1:89346535:89346536:+_ENSMUSG00000048000_ENSMUST00000174671|mus_hu|FALSE|FALSE (ssRNA)
RNA: GGGAGUUCUACAGUCCGACGAUCAGCUGCCUCUUAAACGAGACAAAUUUUCAGCAGAAGGGCCCAAAACAAAAUGGUCCUAGUCCUCUGAAGUAAAAAUAUUUAUGGGAAAAAUCAGUUUUUGUAAGAAAGAAAAAUUAAGAACAACAGAGGAUUGAGCAUCA
B3: chr1:89346535:89346536:+_ENSMUSG00000048000_ENSMUST00000174671|mus_hu|motif|central (ssRNA)
RNA: B2 RNA with U80G, A81G
B4: chr2:42509997:42509998:+_ENSG00000143924_ENST00000318522|hu_mus|hu_hu_hu_mus_True|78_78 (ssRNA)
RNA: GGGAGUUCUACAGUCCGACGAUCUCGCUGAGUCCUCUCCUCAUAAUUAAACAGGACUACUACUGAUGCGAUAAAAUAAACUAUCUCCCCUGUGGGAAGCAGGUAUACAUUCGCUCUACAGUCCUUUCCUCGAUAACCGUAUACCAACAGAGGAUUGAGCAUCA
B5: chr10:13251168:13251169:-_ENSMUSG00000019809_ENSMUST00000019945|mus_hu|FALSE|FALSE (ssRNA)
RNA: GGGAGUUCUACAGUCCGACGAUCAGCCAUAUUGUCUAGAAGUCUACUAAAACCUCGGUUUAAACAGGUAUUCAAAACUGUACUAAAAUCUGGGCUUUCCAACAUGUCUCUAGUUUCAUUGAGAAGUUUAAUAGUGGUAAUGUCCAACAGAGGAUUGAGCAUCA
B6: chr16:732453:732454:+_ENSG00000103266_ENST00000219548|hu_mus|FALSE|FALSE (ssRNA)
RNA: GGGAGUUCUACAGUCCGACGAUCUGCCAGGCAGGACAUGGGGCCUCAAUAGUCCUCUACCCAGCCGUUCUCAGAGAUGAAAGCGUCAAUGACUUCCUUCAUGGCCAAGUUGGGGAUGAGCUGUUCCUGGGUCAGAGGGCUCCGCAACAGAGGAUUGAGCAUCA
B7: chr9:95013113:95013114:-_ENSG00000196305_ENST00000443024|hu_hu|hu_hu_hu_mus_False|1_88 (ssRNA)
RNA: GGGAGUUCUACAGUCCGACGAUCCUCAGUCAGAAAGGGCGUGUAAGGAGCCAUAAGUCUGCACAGAGAAAGCAGGACACUGAACAGUGUCUCCAGAGCCAUGACACAGUCUUCCACCCCACUCUCACCCUUUAACCUUCUGCGCAACAGAGGAUUGAGCAUCA
B8: chr7:135612270:135612271:-_ENSG00000105887_ENST00000393085|hu_mus|hu_hu_hu_mus_False|28_58 (ssRNA)
RNA: GGGAGUUCUACAGUCCGACGAUCGUUUUUUUCUGAGAUGUUAAAUAGUACUUCAGUGGAAAACAAAACUUAACCUUUCGCUAAUGCGUGUUGUACCAAAAGCAGACCAUGGUUUUACAUUUAUUCAAAAAUAUUAACAUUAAGCAACAGAGGAUUGAGCAUCA
B9: chr11:94154035:94154036:-_ENSMUSG00000020863_ENSMUST00000107820|mus_mus|FALSE|FALSE (ssRNA)
RNA: GGGAGUUCUACAGUCCGACGAUCAAUAGUUAAGUUUUAAAGCAUAUGUUUCUGCCAAUGUACCAACACAAGAUGGACUUAAUACCAAAAAGAAAAAAAAAACAGUUCAACCUUUUUAUUAAAAAAAAAAAGAAAAAGAAAAAGCAACAGAGGAUUGAGCAUCA
B10: chr16:30313237:30313238:-_ENSMUSG00000022533_ENSMUST00000100013|mus_mus|FALSE|FALSE (ssRNA)
RNA: GGGAGUUCUACAGUCCGACGAUCAACAACCCUGAGGGAGACCCACAUUAAAAAAUCUUAUUUAUUUAAAAAGUUAAAAAGCUACAUAUCAUUAUUUAACAAUUACUUUACCAGACAUUUCUGUCCUUUAAGUAUGUGCAUAAACAACAGAGGAUUGAGCAUCA
B11: chr7:135612270:135612271:-_ENSG00000105887_ENST00000393085|hu_mus|hu_hu_hu_mus_False|28_108 (ssRNA)
RNA: GGGAGUUCUACAGUCCGACGAUCGUUUCUGAGAUGUAUGUUAAAUAGUACUUCAGUGGAAAACAAAACUUAACCUUUUAUUAAUGCGUGUUGUACCAAAAGCAGACCAUGGUUUUACAUUUAUUCAAAAAUAUUAACAUUAAGCAACAGAGGAUUGAGCAUCA
B12: chr7:135612270:135612271:-_ENSG00000105887_ENST00000393085|hu_mus|hu_hu_hu_mus_False|38_88 (ssRNA)
RNA: GGGAGUUCUACAGUCCGACGAUCGUUUUUUUCUGAGAUGUUAAAUAUUCAGUGGAGGGAAAACAAAACUUAACCUUUUAUUAAUGCGUGUUGUACCAGAAAGCAAAAUUUUAGCUUCAUUUAUUCAAAAAUAUUAACAUUAAGCAACAGAGGAUUGAGCAUCA
B13: chr9:56975896:56975897:+_ENSMUSG00000042557_ENSMUST00000167715|mus_hu|FALSE|FALSE (ssRNA)
RNA: GGGAGUUCUACAGUCCGACGAUCACAUCAAAGCAUAUUUCUUUUAAUAAAAAAUUGACAGUAUGUACAUUAUGUACAAAAAAACAAGUUAAAAUUGUGUGUGUGUGUGCGUGUGUGUGUCAGAGAGUAAAGCUGGUGGAUGGCCAACAGAGGAUUGAGCAUCA
B14: chr16:30313237:30313238:-_ENSMUSG00000022533_ENSMUST00000100013|mus_hu|FALSE|FALSE (ssRNA)
RNA: GGGAGUUCUACAGUCCGACGAUCCAACCCUGAGGGAGACACACAUUAAAAAUCUUGUUAUUUAUUUAAAAAGUUAAAAAGUUACAUAUCAUUAUUUAACAAUUACUUUCCCAGACAUUUCUGUCCUUUAAGUAUGUGCAUAAACAACAGAGGAUUGAGCAUCA
B15: chr7:135612270:135612271:-_ENSG00000105887_ENST00000393085|hu_mus|hu_hu_hu_mus_False|1_58 (ssRNA)
RNA: GGGAGUUCUACAGUCCGACGAUCGUUUUUUUCUGAGAUGUUAAAUAGUACUUCAGUGGAAAACAAAACUUAACCUUUCGCUAAUGCGUGUUGUACCAAAAGCAGACAUUUUAGCUUCAUUUAUUCAAAAAUAUUAAGAACAUUCAACAGAGGAUUGAGCAUCA
B16: chr1:58468927:58468928:-_ENSMUSG00000026034_ENSMUST00000148330|mus_mus|mus_mus_mus_hu_False|28_48 (ssRNA)
RNA: GGGAGUUCUACAGUCCGACGAUCAAUUACUGAAAAAGAUGUUCAUUACCUUAGCUAUGUACUUAAUGAACCAAAUUACCCAAACAACAUAAAAUGUGCAAUAUAAAAAGCUAUACAAUUUACAAAGCUGUACAAAAUAACUUACAACAGAGGAUUGAGCAUCA
B17: chr7:135612270:135612271:-_ENSG00000105887_ENST00000393085|hu_mus|hu_hu_hu_mus_False|28_38 (ssRNA)
RNA: B8 RNA with C78U, G79A, C80U, A98G, G101A, C102G, A103C, G104A, C106A
B18: chr7:135612270:135612271:-_ENSG00000105887_ENST00000393085|hu_mus|hu_hu_hu_mus_False|38_48 (ssRNA)
RNA: B12 RNA with U47G, C49A, A50C, G51U, G53C, G54A, A55G, G56U, G87A, U91A
B19: 19477749_19479453_500_CDS_ENSMUSG00000028228_ENSMUST00000029885|mouse|control|control (ssRNA)
RNA: GGGAGUUCUACAGUCCGACGAUCUCUGGCUUCCAUUUCAAACAAUACCACUCUGUUAUCCUUUAUUUCUUCUGCUGAAAUCGUAAUACUCCCUUUCCCUGCAGGUUUGCCAUUUUUGAGCACCAGUGGUCGAGUUAGCUUCUUCAACAGAGGAUUGAGCAUCA
B20: chr2:9572718:9572719:+_ENSG00000119203_ENST00000238112|hu_mus|FALSE|FALSE (ssRNA)
RNA: GGGAGUUCUACAGUCCGACGAUCGACGUGGCCGGCAUGGUAACACCAGAACUUGAUUCCUGCAACUUCCUUAACUUCAUGAAAAUUGAUGGUUUCGAUUUUGUCCAUGCUUUCUUCCAAGUCUGUCUCAGUGUACAGCAUGUCCAACAGAGGAUUGAGCAUCA
B21: chr17:61655871:61655872:+_ENSG00000136485_ENST00000310827|hu_hu|FALSE|FALSE (ssRNA)
RNA: GGGAGUUCUACAGUCCGACGAUCGGUGGGGUAUGGGUGGUCAAAGGUGUUUCUGCAAAUAAACUCUGAACUCUCCUCAUCUAAACCAACAAGCUGAACCUUGUUGUUGUACUCCUCCACGAAGCUGCCCAGCGCCAAGCGAAACAACAGAGGAUUGAGCAUCA
B22: chr5:37680062:37680063:+_ENSMUSG00000029121_ENSMUST00000031004|mus_hu|mus_mus_mus_hu_False|1_18 (ssRNA)
RNA: GGGAGUUCUACAGUCCGACGAUCUUUGGGUGUAGCUGGUACCUCGUACACAGGACCGUCAUACAUGCCCCUGGAAACCCCUUGCAAUCCAAAAACCUUAUUCCUGAUUUUGACGCGCUGGUAGAGAUGCUCCGGGAAUGGCUUCAACAGAGGAUUGAGCAUCA

These binders were tested against T1, UNK ZnF1-3 (assay: nsRBNS (natural sequence RNA bind-n-seq); RBNS binding buffer (assumed for nsRBNS): 25 mM Tris pH 7.5, 150 mM KCl, 3 mM MgCl2, 0.01% Triton X-100, 500 ug/ml BSA, 20 U/ml SUPERase-In, 4 C; UNK is unkempt and MSI1 is Musashi-1; names of the RNAs are library labels; protein concentration not given here; high values mean tight binding).

| Binder | binding signal [enrichment R] |
| --- | --- |
| B1 | 0.843 |
| B2 | 14.4 |
| B3 | 10.8 |
| B4 | 0.957 |
| B5 | 1.27 |
| B6 | 1.44 |
| B7 | 1.12 |
| B8 | 1.03 |
| B9 | 6.23 |
| B10 | 4.91 |
| B11 | 0.924 |
| B12 | 4.08 |
| B13 | 5.76 |
| B14 | 3.61 |
| B15 | 0.611 |
| B16 | 0.529 |
| B17 | 0.956 |
| B18 | 1.66 |
| B19 | 0.645 |
| B20 | 0.798 |
| B21 | 1.21 |
| B22 | 0.867 |
